Giardia kill – kills Giardia lamblia | actives 0.15% (n = 340,000) | Giardia lamblia trophozoite viability | activity change, % at 7.66 µM, hits read low; in the data active = activity change below about -80%; inconclusive = between about -30% and that limit;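 also: parasites exposed to compound for two days anaerobically before the ATP read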
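Giardia trophozoites, 100 cells per well, were exposed to compounds for 48 hrs at 37 deg C under anaerobic conditions; viability was then read as ATP content by bioluminescence after 15-30 min at room temperature.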
Sfp inh – inhibitors of Bacillus subtilis Sfp phosphopantetheinyl transferase; Biochemical Sfp PPTase activity, qHTS; Potency, µM, for the others: largest response in the series, negative = inhibition, actives largely listed as inhibitors; actives 3.5% (n = 310,000); AID 1490;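 also: the enzyme is Sfp with the accession as filed and its product quenches rhodamine fluorescence; potency is read from the fitted curve at half-maximal effect; 0% = enzyme reaction without inhibitor and -100% = no enzyme wells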
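After 15 min at room temperature with compound, 15 nM Sfp received 5 uM rhodamine-CoA plus 12.5 uM BHQ-2-ybbR (50 mM Hepes pH 7.6, 10 mM MgCl2). Rate came from the fluorescence difference over 30 min, ex 525/em 598 nm.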
ELG1 repair inh – inhibitors of ELG1-dependent DNA repair in HEK293T cells; HEK293T ELG1-luciferase reporter, luminescence, 16 h; DNA damage induced by 5-fluorouridine; Potency, µM (highest dose often 46.1 µM), for inactives: at the highest dose activity change, negative = inhibition, most hits filed as inhibitors; actives 2.3% (n = 330,000); AID 504467; also: potency is read from the fitted curve at half-maximal effect; nearly all actives have a fitted effect of over 55% in size
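Luminescence from the luciferase reporter, measured 30 min after ONE-Glo reagent at room temperature, was the read-out. Beforehand, 2,000 cells per well were exposed for 16 hr at 37 °C to 5-fluorouridine together with compound or vehicle.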
Coupling enz – coupling enzyme interference in Giardia aldolase counter-screen | actives 0.67% (n = 290,000) | activity change, negative = inhibition, % at 58.2 µM, hits read low | coupling enzyme system counterscreen, AmpLite Red fluorescence; in the data active = activity change below about -30%
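Coupling enzymes only (glyceraldehyde-3-phosphate) + compound, at 57.5 uM final, 10 min RT; add substrate/coupling/AmpLite Red mix, 20 min RT; fluorescence ex 525/em 598 nm. Actives flag coupling-system interference.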
* hit, by the source's call. The list is not random: actives were taken first. Their share in the collection is about 5.5%. Unless noted, calls follow the shape of the dose curve; as a rule, active = well fitted curve in the direction sought with a large enough effect; inconclusive = small, poorly fitted or top-dose-only effect, or another doubt; inactive = no such curve, though single readings can be large; an effect the other way counts as inactive or inconclusive. Unless noted, % is scaled to controls: 0 for no effect and ±100 for the full control effect.

`CCOC(=O)C1CCN(C(=S)Nc2ccc(S(N)(=O)=O)cc2)CC1` gave Giardia kill 2, Sfp inh 45µM*, ELG1 repair inh 9% and Coupling enz 0.
O=C(Cn1nnc(-c2ccccc2)n1)N=Nc1c(O)[nH]c2ccccc12 was read as Giardia kill -3, Sfp inh 89µM*, ELG1 repair inh 5% and Coupling enz 0.
`CCOC(=O)c1c(/N=C/c2cccc([N+](=O)[O-])c2O)sc2c1CCC2` gave Giardia kill -9, Sfp inh 18µM*, ELG1 repair inh 11% and Coupling enz -3.
Cc1cc(O)c2c(c1O)C(=O)C(O)=C(O)C2=O was read as Sfp inh 45µM* and Coupling enz -13.
CCNC(=O)NC(=O)c1csc([N+](=O)[O-])c1 was read as Giardia kill inconclusive, Sfp inh 8%, ELG1 repair inh 2% and Coupling enz 2.
C/C=C\C1=C(CO)[C@H](O)[C@H]2OC2[C@@H]1O (stereo not given in full) was read as Sfp inh 7% and Coupling enz 2.
`Cc1cnc(NC(=O)c2cccs2)s1` gave Giardia kill 6, Sfp inh -7%, ELG1 repair inh inconclusive and Coupling enz -1.
Screening Cc1noc(C)c1NC(=O)Nc1ccc2c(c1)C(=O)N([C@H](C)CO)C[C@H](C)[C@@H](CN(C)S(=O)(=O)c1c(C)noc1C)O2 returned Giardia kill -27 and ELG1 repair inh 26%.
Screening Nc1ccc(S(=O)(=O)NNC(=O)C(=O)NNc2ccccc2)cc1 returned Giardia kill 5, Sfp inh 0%, ELG1 repair inh 17% and Coupling enz 2.
`CCc1ccc(NC(=O)c2ccc(C3SCC(=O)N3CCc3ccccc3)cc2)cc1` (stereo not given) gave Giardia kill -12, Sfp inh 23%, ELG1 repair inh 10µM* and Coupling enz -2.
`O=C1CNC(=S)N1CCOc1ccccc1` gave Giardia kill -8, Sfp inh 17%, ELG1 repair inh 15% and Coupling enz 3.
For Cc1ccccc1N/C(SCc1ccc(Cl)cc1)=C(/C#N)C(=O)NCc1ccco1 the results were Giardia kill -7, Sfp inh 13%, ELG1 repair inh inconclusive and Coupling enz 1.
CC1(C)Cc2c(sc(N)c2C#N)C(C)(C)N1 was read as Giardia kill -3, Sfp inh 18µM*, ELG1 repair inh 18% and Coupling enz -3.
Screening O=C(CN1C(=O)/C(=C/c2ccco2)SC1=S)Nc1ccc(C(=O)O)c(O)c1 returned Giardia kill 1, Sfp inh 50µM* and ELG1 repair inh 19%.
For Oc1ccc(C=Nc2cccc3ncccc23)c(O)c1 the results were Giardia kill -2, Sfp inh -5%, ELG1 repair inh -2% and Coupling enz -37*.
`Cc1ccc(C(=O)c2coc3ccc(O)c(Cl)c23)cc1` gave Giardia kill 17, Sfp inh -3%, ELG1 repair inh inconclusive and Coupling enz -30.
`CC1(C(=O)NCCCNc2ncc(C(F)(F)F)cc2Cl)C=CC2(CCCCC2)N1C(=O)c1ccccc1` (stereo not given) gave Sfp inh 11% and Coupling enz 5.
For N#Cc1c(C(F)(F)F)cc(-c2ccc(Cl)cc2)[nH]c1=O the results were Giardia kill -2, Sfp inh 8%, ELG1 repair inh -2% and Coupling enz 7.
O/N=C1\CCCc2oc3c(c21)CCCC3 was read as Giardia kill 24, Sfp inh -15%, ELG1 repair inh 4% and Coupling enz -31*.
COC(=O)C1=C(C)N(C)C(=O)NC1c1c(O)ccc2ccccc12 (stereo not given) was read as Giardia kill 8, Sfp inh 6%, ELG1 repair inh -2% and Coupling enz -1.
CCOC(=O)N1CCC(NC(=O)C2CCN(Cc3nc(-c4ccc(CC)cc4)oc3C)CC2)CC1 was read as Giardia kill 13.
Screening COc1ccc2[nH]c3c(c2c1)CCN1C(=O)C(CC(=O)NC/C=C(\C)CCC=C(C)C)C[C@H](C(=O)N2CCOCC2)[C@@]31CCC1CCCC1 (stereo not given in full) returned Giardia kill 5 and ELG1 repair inh 20%.
`N#Cc1ccc(C(=O)Nc2nnc(-c3ccco3)o2)cc1` gave Giardia kill -5, Sfp inh 24%, ELG1 repair inh 16µM* and Coupling enz -1.
For COc1ccc(N2CCN(C(=O)CSc3nc4c(c(=O)n(C)c(=O)n4C)n3C(C)C)CC2)cc1 the results were Giardia kill 7, Sfp inh 11%, ELG1 repair inh 21µM* and Coupling enz 6.
`Cc1cc(NN)nc(NS(=O)(=O)c2ccccc2)n1` gave Giardia kill -16, Sfp inh 56µM*, ELG1 repair inh 8% and Coupling enz -13.
For CC1(C)CC(NC(=O)c2ccccc2)CC(C)(C)N1 the results were Giardia kill 13, Sfp inh 10%, ELG1 repair inh 1% and Coupling enz 3.
`O=c1c(-c2ccc3c(c2)OCCO3)coc2cc(O)cc(O)c12` gave Giardia kill -1, Sfp inh 20µM*, ELG1 repair inh inconclusive and Coupling enz 5.
For O=C(CCCCCn1c(=S)[nH]c2cc3c(cc2c1=O)OCO3)N1CCN(Cc2ccccc2)CC1 the results were Giardia kill 30, Sfp inh 7%, ELG1 repair inh -27% and Coupling enz 6.
`COc1ccc(N(C)C(=O)c2cc3c(s2)-c2ccccc2OC3)c(OC)c1` gave Giardia kill 14, Sfp inh -6%, ELG1 repair inh inconclusive and Coupling enz 2.
Screening Cc1ccc(C(=O)Nc2cccc(S(=O)(=O)N3CCCCC3)c2)cc1[N+](=O)[O-] returned Giardia kill -6 and ELG1 repair inh 11µM*.
For CCS(=O)(=O)N1CCN(c2ccc(C(=O)NC3C4CC5CC(C4)CC3C5)cc2[N+](=O)[O-])CC1 (stereo not given) the results were Giardia kill -25, Sfp inh 5%, ELG1 repair inh 12µM* and Coupling enz -4.
`Cc1ccsc1C(=O)NCCC(c1ccccc1)c1ccccc1` gave Giardia kill 32, Sfp inh 10%, ELG1 repair inh -5% and Coupling enz 1.
COCCN(C(=O)Cc1cccs1)C(C(=O)NCc1ccc(OC)cc1)c1ccc(OC)cc1 (stereo not given) was read as Giardia kill -6, Sfp inh -2%, ELG1 repair inh inconclusive and Coupling enz -5.
C/C=C\C=C/C(=O)Nc1cccc(C2=NOC3(C2)C[C@@H](C(N)=O)N(C(=O)c2ccccc2)C3)c1 (stereo not given in full) was read as Sfp inh 11µM*, ELG1 repair inh 23% and Coupling enz -11.
CC(C)(C)c1ccc(Oc2ccc(NC(=O)c3cccs3)cn2)cc1 was read as Giardia kill -6, Sfp inh 24%, ELG1 repair inh 6.5µM* and Coupling enz -2.
Screening Cc1ccc(C2C(C#N)=C(N)SC(N)=C2C#N)cc1 returned Giardia kill 5, Sfp inh -22%, ELG1 repair inh 4% and Coupling enz -16.
CC(=O)OC1C(=O)N(Cc2ccccc2)C1c1ccc(C)cc1 (stereo not given) was read as Giardia kill 3.

Compound activity (PubChem BioAssay)
